The values that follow come from PubChem BioAssay.

For assay [1], the target named is Nuclear receptor coactivator 1 (Homo sapiens) (UniProt Q15788). Kind of assay: SRC1 coactivator transcriptional activity inhibitors, confirmation, cell-based, luminescence, quadruplicate (AID 588820;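 active = mean inhibition above 46.68%, the untreated control wells mean plus 3 SD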;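 also: 0% = DMSO wells and 100% = gossypol 36 µM treated wells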). The following applies: HEK293 GAL4-SRC1 luciferase reporter, at 3.6 µM, active compounds read high. A general note: A reporter such as luciferase makes a cellular process visible.
Nuclear receptor coactivator 1 (Homo sapiens), sequence (Q15788 whole entry, looked up, the tested form may be a part): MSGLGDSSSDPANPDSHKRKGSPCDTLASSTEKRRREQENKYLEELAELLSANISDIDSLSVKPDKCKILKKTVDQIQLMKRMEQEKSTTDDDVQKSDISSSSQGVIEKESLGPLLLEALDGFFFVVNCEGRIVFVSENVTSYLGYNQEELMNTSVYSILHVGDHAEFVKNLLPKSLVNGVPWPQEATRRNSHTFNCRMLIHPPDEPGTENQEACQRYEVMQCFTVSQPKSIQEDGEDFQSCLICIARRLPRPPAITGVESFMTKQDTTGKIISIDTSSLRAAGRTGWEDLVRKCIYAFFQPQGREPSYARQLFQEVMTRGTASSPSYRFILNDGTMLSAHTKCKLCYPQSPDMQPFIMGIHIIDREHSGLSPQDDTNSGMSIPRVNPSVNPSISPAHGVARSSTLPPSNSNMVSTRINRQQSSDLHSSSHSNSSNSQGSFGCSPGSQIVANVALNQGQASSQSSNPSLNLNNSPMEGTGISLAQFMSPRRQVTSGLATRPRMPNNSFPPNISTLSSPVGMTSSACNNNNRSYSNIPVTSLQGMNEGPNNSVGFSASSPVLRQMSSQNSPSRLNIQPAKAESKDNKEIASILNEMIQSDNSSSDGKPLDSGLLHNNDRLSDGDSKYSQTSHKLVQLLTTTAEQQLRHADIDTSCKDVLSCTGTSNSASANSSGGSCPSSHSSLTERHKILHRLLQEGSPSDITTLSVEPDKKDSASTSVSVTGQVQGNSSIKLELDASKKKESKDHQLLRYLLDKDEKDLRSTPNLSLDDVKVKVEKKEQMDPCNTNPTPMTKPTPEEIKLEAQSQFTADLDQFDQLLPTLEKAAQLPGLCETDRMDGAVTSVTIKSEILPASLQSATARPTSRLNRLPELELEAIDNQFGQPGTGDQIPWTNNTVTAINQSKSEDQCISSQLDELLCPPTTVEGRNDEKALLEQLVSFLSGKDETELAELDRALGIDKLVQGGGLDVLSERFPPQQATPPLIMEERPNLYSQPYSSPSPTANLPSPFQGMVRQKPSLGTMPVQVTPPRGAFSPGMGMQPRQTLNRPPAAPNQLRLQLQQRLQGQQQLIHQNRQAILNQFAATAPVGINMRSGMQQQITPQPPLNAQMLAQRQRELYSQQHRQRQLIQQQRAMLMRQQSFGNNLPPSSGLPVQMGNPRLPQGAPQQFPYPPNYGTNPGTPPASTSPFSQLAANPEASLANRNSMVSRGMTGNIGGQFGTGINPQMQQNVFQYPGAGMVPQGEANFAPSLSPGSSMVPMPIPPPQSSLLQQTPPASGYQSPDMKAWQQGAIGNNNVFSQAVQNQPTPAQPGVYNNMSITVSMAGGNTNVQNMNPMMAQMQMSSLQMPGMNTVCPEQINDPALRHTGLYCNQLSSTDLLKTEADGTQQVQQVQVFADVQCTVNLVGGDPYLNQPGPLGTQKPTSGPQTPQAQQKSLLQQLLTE

The nature of assay [2]: VP16 transactivation inhibitors, counter-screen for SRC1 inhibitor project, cell-based, luminescence, high throughput (AID 588824). The following applies: cell-based VP16 transactivation luciferase luminescence; at 3.6 µM; active compounds read high. On the technique in general: Counterscreens check selectivity or assay interference.

Unmarked numbers belong to inactive results. Calls of active or inactive are those of the source. Rule as the data show it, unless noted: active = inhibition above about 25%; inactive = the rest.

Usually inhibition stands for the drop in the measured response relative to a control, in per cent. As to `Cc1ccc(-c2c[n+]3c(n2-c2ccccc2)CCC3)cc1`, the inhibition was 10.5% in assay [1] and 20.3% in assay [2].

Take `CCc1nnc(NC(=O)CCC(=O)NCc2ccccc2Cl)s1`: the inhibition in assay [1] is 10.2%; in assay [2] it was 6.37%.

Take `Cc1ccc(C(=O)NCCn2cc(SCC(=O)Nc3cc(C)on3)c3ccccc32)cc1`: the inhibition was 0.49% in assay [1] and -11.3% in assay [2].

Take `Cc1ccc(C(C(=O)NCc2ccccc2)N(Cc2cccs2)C(=O)c2ccc3c(c2)OCCO3)cc1` (centres undefined): the inhibition in assay [1] is -21.8%; in assay [2], -1.97%.

For `Cc1cccc(C(C)C)c1-n1nnnc1-c1ccccc1`, the inhibition in assay [1] was -4.66%; in assay [2], 13.5%.

For `COC(C(=O)Nc1ccc(S(=O)(=O)Nc2ccc(C)c(C)c2)cc1)c1ccccc1` (centres undefined), the inhibition in assay [1] was -8.72%; in assay [2], -12.5%.

Take `COc1ccc(C(C(=O)NCC2CCCO2)N(Cc2cccs2)C(=O)c2snc(C(N)=O)c2N)cc1` (centres undefined): the inhibition in assay [1] is -52.6%; in assay [2] it was -8.57%.

With `COc1ccc(C(=O)Cn2c(Br)nc3c2c(=O)n(C)c(=O)n3C)cc1`, the inhibition in assay [1] was -2.41%; in assay [2] it was 11.5%.

For `CCN(CC)c1ccc(C=Nc2cc(C)ccc2C)c(O)c1`, the results for the inhibition in assay [1] and in assay [2] were 3.4% and -6.63%, respectively.

In the case of `O=C1CC2(CCCC2)CC(=O)N1CCCCN1CCN(c2ncccn2)CC1`, the inhibition in assay [1] is 0.34%; in assay [2] it was 2.87%.

For `Cc1cc(C(=O)OCC(=O)N2CC(C)OC(C)C2)c(C)n1-c1ccccc1` (centres undefined), the inhibition in assay [1] was -17%; in assay [2] it was -1.93%.

Consider `O=C(NC1CCCCC1)C(c1ccc(F)cc1)N(CCCN1CCOCC1)C(=O)c1ccc(CN2CCOCC2)o1` (centres undefined), for which the inhibition in assay [1] is -0.03%; in assay [2], 3.53%.

Take `C=C(C)Cn1c(SCC(=O)O)nc2c1c(=O)[nH]c(=O)n2C`: the inhibition is 5.38% in assay [1] and 10.2% in assay [2].

As to `COc1ccc(O)c(C2(O)C(=O)c3ccccc3C2=O)c1`, the inhibition in assay [1] is -5.99%; in assay [2], 3.91%.

For `O=C(NCC[C@@H]1C[C@@H]2C=C[C@H]1C2)c1cc(COc2ccc(F)cc2F)on1`, the inhibition is -4.95% in assay [1] and 1.83% in assay [2].

On to `COc1cccc2c1OC1(C)CC2NC(=O)N1c1cccc(C(=O)Nc2ccc3c(c2)OCCO3)c1` (centres undefined), for which the inhibition is -28.6% in assay [1] and -19.2% in assay [2].

Regarding `COCCN1C2=C(C(=O)CC(C)(C)C2)C(c2ccc(OC)c(OC)c2)C2=C1CC(C)(C)CC2=O`, the inhibition in assay [1] is -10.8%; in assay [2] it was 12%.

With `O=C(Nc1ccc2c(c1)OCCO2)C(c1cc2ccccc2o1)N1CCN(C/C=C/c2ccccc2)CC1` (centres undefined), the inhibition in assay [1] is -6.79%; in assay [2], -12.4%.

With `Cc1sc(NC(=O)c2ccco2)c(C(c2cccnc2)N2CCC(C)CC2)c1C` (centres undefined), the values for the inhibition in assay [1] and in assay [2] were -5.49% and 26.1% (active), respectively.

In the case of `COc1cc(C(C)=O)ccc1OCC(=O)Nc1ccccc1N1CCCCC1`, the inhibition in assay [1] is 9.15%; in assay [2] it was 8%.

For the molecule `N#Cc1c(N)nc2c(c1-c1ccc(F)cc1)CCC2`, the inhibition in assay [1] was -6.03%; in assay [2], -10.2%.

As for `CC(C)(C)c1cc(C(=O)C[n+]2ccc(C(=O)NCCCO)cc2)cc(C(C)(C)C)c1O`, the inhibition in assay [1] is -6.91%; in assay [2] it was -12.9%.

`O=C(CNC(=O)Cc1ccccc1)N=Nc1c(O)n(Cc2ccc3c(c2)OCO3)c2ccccc12`: the inhibition was 3.52% in assay [1] and 3.04% in assay [2].

Regarding `COc1cc2c3c([nH]c2cc1F)C(=O)NCC3`, the inhibition in assay [1] was 19.2%; in assay [2], 14.9%.

Regarding `Cc1nn(Cc2cccc(F)c2)c(C)c1NC(=O)c1ccc(COc2ccccc2Cl)cc1`, the inhibition was 31.2% in assay [1] and 46.7% (active) in assay [2].

`COc1ccc(CN(C(=O)CSc2nnc(-c3c[nH]c4ccccc34)o2)c2ccc(F)cc2)cc1OC`: the results for the inhibition in assay [1] and in assay [2] were -67.5% and -22.2%, respectively.

`Cc1ccc2nc(NC(=O)CCCC(=O)O)sc2c1`: the values for the inhibition in assay [1] and in assay [2] were 45.4% and 37.5% (active), respectively.

On to `CC(C)Oc1ccc(C(=O)Nc2nc3ccccc3[nH]2)cc1`, for which the inhibition in assay [1] was -74.9%; in assay [2], -39.4%.

`COc1cccc(/C=N/NC(=O)CNC(=O)C2COc3ccccc3O2)c1O` (centres undefined): the inhibition in assay [1] is 21.7%; in assay [2] it was 8.91%.

Turning to `COc1ccccc1NS(=O)(=O)c1cc(NC(=O)C(C)(C)C)ccc1N1CCOCC1`, the inhibition is -45.2% in assay [1] and -32.5% in assay [2].

In the case of `Fc1cccc(CSc2nnc3ccc(-c4ccncc4)nn23)c1`, the inhibition in assay [1] is 21.7%; in assay [2] it was 9.73%.

On to `Cc1nc(N=C(N)N)nc2ccccc12`, for which the inhibition in assay [1] was 2.65%; in assay [2], -11.1%.
